Compound activity from PubChem.
G9a inh: qHTS Assay for Inhibitors of Histone Lysine Methyltransferase G9a; 350,000 compounds, 8.8% hits; G9a H3K9 monomethylation, AlphaScreen, 2 h; Potency, µM (highest dose often 102 µM), without a hit: at the top dose activity, negative = inhibition, usual class: inhibitors; also: potency is read from the fitted curve at half-maximal effect; nearly all actives have a fitted effect of over 75% in size
Target sequence (Q96KQ7 913-1193 limits assumed): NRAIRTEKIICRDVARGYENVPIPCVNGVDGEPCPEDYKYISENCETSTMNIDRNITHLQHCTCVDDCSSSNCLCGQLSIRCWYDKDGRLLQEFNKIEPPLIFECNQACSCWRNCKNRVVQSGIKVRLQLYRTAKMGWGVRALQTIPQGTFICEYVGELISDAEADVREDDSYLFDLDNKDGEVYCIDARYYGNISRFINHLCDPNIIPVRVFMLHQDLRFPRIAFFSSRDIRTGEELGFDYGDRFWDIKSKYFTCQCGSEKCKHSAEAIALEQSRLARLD
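Step 1: enzyme (final 20 nM) with compound, 15 min RT. Step 2: substrate peptide 500 nM and SAM 20 uM, 2 h RT. Step 3: anti-H3K9me1 antibody and AlphaScreen beads, 10 min, then plate read.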
PLK1 PBD inh: qHTS for Inhibitors of PLK1-PDB (polo-like kinase 1 - polo-box domain): Primary Screen; Plk1 PBD binding of FITC phosphopeptide, fluorescence polarization; Potency, µM, for inactives: max response, negative = inhibition, hits mostly inhibitors; 360,000 compounds, 2.8% hits; Serine/threonine-protein kinase PLK1 (Homo sapiens), P53350; also: potency is read from the fitted curve at half-maximal effect; series mostly up to about 57 µM; nearly all actives have a fitted effect of over 65% in size
CCT chaperon mod: High-Throughput Screening for Modulators of Cytosolic Chaperonin Activity | purified chaperonin ATPase assay, HTRF ADP detection, 30 min | activity change, % (concentration not given with the values), hits read low | 360,000 compounds, 0.3% hits | AID 651819, 2012; in the data active = activity change below about -30%
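We incubate TRiC, 40 or 20 nM final, with library compounds at 76 uM and 10 uM ATP for 30 min at 37 °C. ADP formed is detected with Transcreener HTRF reagents after 30 min at room temperature.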
VDR inh: Inhibitors of the vitamin D receptor (VDR): qHTS; VDR-SRC2-3 peptide fluorescence polarization, 2 h; Potency, µM, for inactives: max response, negative = inhibition, hits mostly inhibitors; 400,000 compounds, 0.93% hits; AID 504847, 2011; also: potency is read from the fitted curve at half-maximal effect
Target sequence (P11473 whole entry, looked up): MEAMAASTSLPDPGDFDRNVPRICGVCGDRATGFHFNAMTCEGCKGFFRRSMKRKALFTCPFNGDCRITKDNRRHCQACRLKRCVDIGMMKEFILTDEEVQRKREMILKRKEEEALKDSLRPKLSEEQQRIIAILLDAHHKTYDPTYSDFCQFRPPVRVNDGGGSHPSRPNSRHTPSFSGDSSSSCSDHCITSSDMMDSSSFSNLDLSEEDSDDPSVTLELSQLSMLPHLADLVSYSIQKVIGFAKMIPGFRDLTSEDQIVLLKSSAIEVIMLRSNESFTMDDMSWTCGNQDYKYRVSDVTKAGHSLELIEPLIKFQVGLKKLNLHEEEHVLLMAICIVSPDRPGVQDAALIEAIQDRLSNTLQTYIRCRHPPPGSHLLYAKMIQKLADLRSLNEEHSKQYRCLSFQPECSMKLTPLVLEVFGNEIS
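Signal is fluorescence polarization, reporting how far test compounds block the interaction of VDR with the SRC2-3 coregulator peptide after a 2 h room-temperature incubation.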
Sfp PPTase inh: qHTS Assay for Inhibitors of Bacillus subtilis Sfp phosphopantetheinyl transferase (PPTase). 310,000 compounds, 3.5% hits. 4'-phosphopantetheinyl transferase ffp (Bacillus subtilis), Q9F4F7. Potency, µM, inactives show largest response in the series, negative = inhibition, most hits filed as inhibitors. Biochemical Sfp PPTase activity, qHTS;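 also: the enzyme is Sfp with the accession as filed and its product quenches rhodamine fluorescence; potency is read from the fitted curve at half-maximal effect; 0% = enzyme reaction without inhibitor and -100% = no enzyme wells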
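Fluorescence-quenching assay with 15 nM Sfp, 5 uM rhodamine-CoA and 12.5 uM BHQ-2-labelled ybbR peptide in pH 7.6 Hepes/MgCl2 buffer. Enzyme was pre-incubated with compound for 15 min at room temperature. Rate was taken from the 30-min fluorescence change (525/598 nm).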
MmCpn inh: Inhibitors of TCP-1 ring complex (TRiC) of Methanococcus maripaludis (MmCpn): qHTS; 330,000 compounds, 0.031% hits; purified Mm-Cpn ATPase, ADP Transcreener TR-FRET; Potency, µM (doses to about 76.9 µM), without a hit: at the top dose activity, negative = inhibition, hits mostly inhibitors; also: potency is read from the fitted curve at half-maximal effect; nearly all actives have a fitted effect of over 80% in size
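ATP (10 uM final) was added to archaeal chaperonin (25 nM final) after 10 min exposure to test compound at 37°C; after 30 min further incubation, ADP was detected by competitive TR-FRET.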
An asterisk follows results filed as active; ? = inconclusive; / = no result given; ! = not confirmed by another sample; [ ] = dose if it differs, or a comment. An excerpt weighted towards active compounds, which were near 10% of everything screened. Unless noted, calls follow the shape of the dose curve; as a rule, active = well fitted curve in the direction sought with a large enough effect; inconclusive = small, poorly fitted or top-dose-only effect, or another doubt; inactive = no such curve, though single readings can be large; an effect the other way counts as inactive or inconclusive. Unless noted, % is scaled to controls: 0 for no effect and ±100 for the full control effect.

SMILES | G9a inh | PLK1 PBD inh | CCT chaperon mod | VDR inh | Sfp PPTase inh | MmCpn inh
CCOC(=O)CSc1nnc2n(Cc3ccccc3)c(=O)c3c4c(sc3n12)CCC4 | 40µM* | ? | -3 | 1% | 1% | 0%
CCOC(=O)c1cc(-c2ccc(C)cc2)n(CCCC(=O)Nc2cc(C)ccc2C)c1 | -10%[59 µM] | / | / | -2% | / | /
O=c1/c(=C/c2ccccn2)sc2n1CN(c1ccccc1)CN=2 | 50µM* | -23% | -24 | -18% | 0% | -2%
N#Cc1c(NC(=S)NC(=O)c2ccccc2)sc2c1CCCC2 | 8.9µM* | ? | -3 | ? | ? | 0%
Oc1ccc(Br)cc1CNc1ccccn1 | 23% | 17µM* | 0 | ? | 13% | 2%
COc1cc(/C=N/Nc2ccc(Cl)c(C(=O)O)c2)ccc1OC(=O)c1cccs1 | 25µM* | ? | 2 | -14% | -7% | 0%
COc1ccccc1CNC(=O)C1CCC(CNS(=O)(=O)c2ccc3c(c2)CCCC(=O)N3)CC1 (configuration not stated) | -4%[59 µM] | / | / | 8% | / | /
O=C(CN1C(=O)C2(SCC(=O)N2c2ccc(F)cc2)c2ccccc21)NC1CCCCC1 (configuration not stated) | -10%[59 µM] | / | / | 6% | / | /
COCCN(C(=O)COC(=O)c1cc2c(s1)CCC2)c1c(N)n(Cc2ccccc2)c(=O)[nH]c1=O | 10µM* | 9.5µM* | 0 | -12% | / | -18%
COc1cc(NC(=O)Cn2c(-c3ccccc3)cc(C(C)=O)c2C)cc(OC)c1 | -7%[59 µM] | / | / | 12% | / | /
CN(C(=O)CSc1nc2c(c(=O)[nH]1)CCCC2)C1CCCCC1 | 15%[59 µM] | 27µM* | -3 | -12% | 2% | 0%
CC(C)(C)[C@H]1CCC(=O)N([C@H](CSc2ccccc2)Cc2ccccc2)CC1 | 50% | -19% | -2 | -21% | -1% | -1%
CC(=O)c1ccc(N2C(=O)[C@@H]3[C@H](C2=O)[C@H]2c4ccccc4C=NN2[C@@H]3C(C)=O)cc1 | / | -1% | 0 | -7% | -27% | 1%
COc1ccc(O)c(C(=O)C2c3ccccc3C(=O)N2c2ccc(C)cc2)c1 (configuration not stated) | 1.6µM* | ? | 0 | -16% | 22µM* | -4%
O=S(=O)(c1ccc2[nH]c3c(c2c1)CCCCC3)N1CCN(c2cccc(Cl)c2)CC1 | -34%[59 µM] | / | / | 12% | / | /
COc1ccc(-c2cc(C3C4C=CCCC4(C)C(=O)N3Cc3ccccc3)ccc2F)cc1 (configuration not stated) | / | / | / | -13% | -28% | /
O=C(Oc1ccccc1C(=S)N1CCOCC1)c1ccc([N+](=O)[O-])cc1[N+](=O)[O-] | 50µM* | -27% | 0 | -6% | -20% | 1%
COc1ccc(-c2nc3sc(CCNC(=O)c4ccc(C(C)(C)C)cc4)c(C)n3n2)cc1 | 7%[59 µM] | / | / | 1% | / | /
Cc1ccc(NC(=O)N2CCc3c([nH]c4ccccc34)C2c2ccccc2F)c(Cl)c1 (configuration not stated) | ? | / | / | 12% | / | /
N#Cc1c(/N=C/C=C/c2ccccc2)sc2c1CCCC2 | ? | 9.5µM* | -1 | ? | 25µM* | -4%
CC1CCN(C(=O)CN2CC(C)Sc3ccccc32)CC1 (configuration not stated) | ? | / | / | 12% | / | /
NCCSSCCN | 22µM* | ? | 0 | 25µM* | 45µM*! | 1%
O=C(O)c1ccc(/C=C2\SC(=S)N(NC(=O)c3ccccc3)C2=O)cc1 | ? | -13% | 0 | -23% | 4% | -7%
CCOC(=O)C1=C(C)Nc2nc(=S)[nH]n2C1c1ccc(Cl)cc1 (configuration not stated) | 1.3µM* | 24µM* | 1 | 79µM* | 7.9µM* | -2%
N#C/C(=C(/O)c1ccccc1F)c1nc2cc(C(F)(F)F)ccc2s1 | -20% | 27µM* | 0 | -2% | 1% | -6%
SMILES | G9a inh | PLK1 PBD inh | CCT chaperon mod | VDR inh | Sfp PPTase inh | MmCpn inh
Cc1cccc(-c2ccc3ncnc(NCc4cc(C)cs4)c3c2)c1 | -7%[12.7 µM] | / | / | / | / | ?
S=c1[nH]ccn1CCc1ccccc1 | 10µM* | ? | -2 | -8% | -23% | -2%
COc1ccc(OC)c(CCNC(=O)c2ccc3c(=O)[nH]c4c(C(=O)NC(C)C)sc(=S)n4c3c2)c1 | / | ? | 1 | -24% | ? | 1%
Cc1cccc(N2CCN(C(=O)c3cc4c(=O)n(C)c5ccccc5c4n3C)CC2C)c1 (configuration not stated) | 45µM* | 2% | 0 | -20% | ? | -3%
c1ccc(SCCN2CCc3ccccc3C2)cc1 | 40µM* | -13% | -1 | 2% | -12% | -3%
CCN(CC)C(=O)CSc1nc(N)c(C#N)c(-c2cccs2)c1C#N | 14%[59 µM] | -2% | -2 | -2% | 5% | -30%
Cc1ccc(NC(=O)CSc2nnc3scc(-c4ccc(Cl)cc4)n23)cc1 | -7%[59 µM] | / | / | 6% | / | /
COc1ccc(CCNC(=O)C2(c3cccs3)CCOCC2)cc1 | 7%[59 µM] | / | / | 16% | / | /
CCOc1ccc(S(=O)(=O)/N=C(/c2ccccc2)N(C)C)cc1 | -5% | -1% | 2 | -4% | 17% | 0%
N[C@@](C(=O)O)(c1ccc(P(=O)(O)O)cc1)C1CC1 | / | / | / | 1% | -3% | /
COc1ccc(S(=O)(=O)N(CC(=O)Nc2ccc(F)c(Cl)c2)c2ccc(C)cc2)cc1OC | 5%[59 µM] | / | / | 19% | / | /
Nc1cccc2c1C(=O)N(C(=O)c1ccco1)C2=O | ? | -19% | -1 | -1% | -15% | -3%
O=C(N/C=C/c1ccco1)NCc1ccccc1 | 25µM* | ? | -2 | 13% | -28% | 2%
Cc1nc(NC(=S)NC(=O)c2ccccc2)sc1C | / | -10% | -33* | 6% | ? | 0%
CCc1cccc(C)c1NC(=O)c1cc(S(=O)(=O)N(Cc2ccc(C(=O)OC)cc2)Cc2ccc(OC)c(OC)c2)ccc1F | 7%[59 µM] | / | / | 3% | / | /
O=C(O)Cc1sc(Nc2cccc3ccccc23)nc1-c1ccc(Cl)cc1 | 25µM* | 27µM* | -3 | -2% | -26% | ?
CN1CCN(c2ncc3nc(-c4cc(F)cc(F)c4)c(=O)n(CCC#N)c3n2)CC1 | 4%[0.501 µM] | / | / | 22µM* | -29% | /
